Data as given in PubChem BioAssay (EPA / NIEHS).
Inconclusive results are not listed. Calls of active or inactive are those of the source. The calls were made as follows, unless noted: active = hit-call score of the fitted dose curve at least 0.9, where 1 is the maximum; inactive = score below 0.9.

How the values were obtained:
[1] = ATG_E_Box_CIS: Attagene CIS-FACTORIAL HepG2 Assay for human Enhancer Box (E-box) (AID 2282936); conditions: HepG2 E-box cis-reporter transcription, actives raise or lower the signal
How it was run: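 HepG2 cells transiently transfected with multiplexed cis-element reporter units sensing endogenous transcription factor activity; 24 h compound exposure. Reporter mRNA measured by RT-PCR, 6-FAM primer extension, HpaI digestion and capillary electrophoresis; bidirectional fit versus DMSO.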

[2] = molecular target: Heat shock factor protein 1 (Homo sapiens) (UniProt Q00613); assay: ATG_HSE_CIS: Attagene CIS-FACTORIAL HepG2 Assay for human Heat Shock Transcription Factor 1 (HSE) (AID 2282953); conditions: HepG2 HSE cis-reporter, Attagene RNA transcription; actives raise or lower the signal
How it was run: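 HepG2 cells transfected with cis-promoter reporter units sensing endogenous transcription factor activity; reporter mRNA quantified 24 h post-dose by RT-PCR and capillary electrophoresis of 6-FAM-labelled products. Bidirectional fitting against DMSO.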

[3] = ATG_PPRE_CIS: Attagene CIS-FACTORIAL HepG2 Assay for human Peroxisome Proliferator-activated Response Element (PPRE) (AID 2282958); conditions: HepG2 PPRE cis-element reporter, Attagene transcription factor profiling; actives raise or lower the signal
How it was run: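 PPRE activity in HepG2: transient cis-reporter transfection, 24 h compound incubation, reporter mRNA by RT-PCR and CE fluorescence; gain/loss fitted against DMSO.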

[4] = ATG_RORE_CIS: Attagene CIS-FACTORIAL HepG2 Assay for human RAR-related Orphan Receptor Element (RORE) (AID 2282959); conditions: HepG2 Attagene cis-factorial RORE reporter, mRNA; actives raise or lower the signal
How it was run: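 A 24-hour exposure of transfected HepG2 hepatoma cells precedes RNA isolation and reporter RT-PCR. Labeled products are digested with HpaI and resolved by capillary electrophoresis, with gain or loss of signal scored relative to DMSO.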

[5] = molecular target: Transcription factor Sp1 (Homo sapiens) (UniProt P08047); assay: ATG_Sp1_CIS: Attagene CIS-FACTORIAL HepG2 Assay for human Specificity Protein 1 (Sp1) (AID 2282961); conditions: HepG2 Sp1 cis-reporter transcription, actives raise or lower the signal
How it was run: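 Liver-derived HepG2 cells, cis-element reporter library, 24 h treatment; RNA isolated, cDNA amplified with reporter-specific primers, FAM-labeled fragments sized on capillary analyzer. DMSO baseline, bidirectional curve fit.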

[6] = ATG_SREBP_CIS: Attagene CIS-FACTORIAL HepG2 Assay for human Sterol Regulatory Element Binding (SREBP) (AID 2282962); conditions: HepG2 Attagene cis-factorial SREBP reporter, mRNA; actives raise or lower the signal
How it was run: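 HepG2 cells transiently transfected with multiplexed cis-promoter reporter units sensing endogenous transcription factors; reporter mRNA measured 24 h after dosing by RT-PCR, 6-FAM labeling, HpaI digestion and capillary electrophoresis. Bidirectional fit versus DMSO.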

[7] = ATG_TCF_b_cat_CIS: Attagene CIS-FACTORIAL HepG2 Assay for human T-Cell-Factor with beta-catenin (TCF/b-cat) (AID 2282965); conditions: HepG2 TCF/beta-catenin cis-reporter transcription, actives raise or lower the signal
How it was run: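 Using capillary electrophoresis as the read-out, labelled reporter cDNA fragments from transiently transfected HepG2 were sized and quantified. Exposure lasted 24 hours; activity in either direction was referenced to DMSO.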

[8] = ATG_TAL_CIS: Attagene CIS-FACTORIAL HepG2 Assay for human TAL Basal Promoter (AID 2282966); conditions: HepG2 Attagene cis-factorial TAL promoter reporter; actives raise or lower the signal;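 also: background control endpoint measuring basal TAL promoter reporter mRNA not a specific factor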
How it was run: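 In this cell-based multiplex, HepG2 liver cells bearing cis-promoter reporter constructs are dosed for 24 hours. Total RNA is reverse-transcribed and amplified, labelled fragments are sized by capillary electrophoresis, and signal changes are fitted bidirectionally versus DMSO.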

[9] = ATG_TGFb_CIS: Attagene CIS-FACTORIAL HepG2 Assay for human Transforming Growth Factor (TGF) (AID 2282967); conditions: HepG2 Attagene CIS TGFb reporter, mRNA transcription; actives raise or lower the signal
How it was run: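 HepG2 cells transiently transfected with cis-promoter-driven multiple reporter units measure endogenous TF activity; reporter mRNA quantified at 24 h by RT-PCR, FAM labeling, HpaI digestion and capillary electrophoresis. Bidirectional fit vs DMSO.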

[10] = ATG_VDRE_CIS: Attagene CIS-FACTORIAL HepG2 Assay for human Vitamin D Receptor Element (VDRE) (AID 2282968); conditions: HepG2 VDRE cis-reporter transcription, actives raise or lower the signal
How it was run: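 HepG2 cells transiently transfected with cis-element reporter units, dosed 24 h; reporter mRNA measured by RT-PCR, 6-FAM labeling, HpaI digestion and capillary electrophoresis. Activity fitted bidirectionally against DMSO baseline.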

[11] = molecular target: X-box-binding protein 1 (Homo sapiens) (UniProt P17861); assay: ATG_Xbp1_CIS: Attagene CIS-FACTORIAL HepG2 Assay for human X-box Binding Protein 1 (XBP1) (AID 2282972); conditions: HepG2 XBP1 cis-element reporter, Attagene multiplex; actives raise or lower the signal
How it was run: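 HepG2 cells transiently transfected with multiple cis-element reporter units report endogenous TF activity; 24 h exposure, then reporter mRNA measured by RT-PCR, 6-FAM labelling, HpaI digestion and capillary electrophoresis. Bidirectional fitting versus DMSO.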

[12] = ATG_M_32_TRANS: Attagene TRANS-FACTORIAL HepG2 Assay for M32 Transcription Factor (Internal Marker) (AID 2282984; active = hit-call score of the fitted dose curve at least 0.9, where 1 is the maximum;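 also: transcript level of a background control reporter unit measured by RT-PCR and capillary electrophoresis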); conditions: HepG2 Attagene TRANS M32 internal marker reporter
How it was run: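 HepG2 cells transiently transfected with multiple GAL4-UAS reporter transcription units, dosed for 24 hours; reporter mRNA quantified by RT-PCR, 6-FAM primer extension, HpaI digestion and capillary electrophoresis. Gain-of-signal fitted versus DMSO baseline; internal background-control marker.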

[13] = molecular target: Transcriptional activator Myb (Homo sapiens) (UniProt P10242); assay: ATG_Myb_CIS: Attagene CIS-FACTORIAL HepG2 Assay for human Myeloblastosis (Myb) Proto-Oncogene Transcription Factor (AID 2282986); conditions: HepG2 Attagene CIS-FACTORIAL Myb reporter transcription; actives raise or lower the signal
How it was run: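 After 24 h of compound dosing, total RNA from transfected HepG2 cells is reverse-transcribed and the reporter sequences amplified, labeled and separated by capillary electrophoresis. Values come from bidirectional fitting against DMSO.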

[14] = molecular target: Nuclear respiratory factor 1 (Homo sapiens) (UniProt Q16656); assay: ATG_NRF1_CIS: Attagene CIS-FACTORIAL HepG2 Assay for human Nuclear Respiratory Factor 1 (NRF1) Orphan Gene (AID 2282987); conditions: HepG2 NRF1 cis-element reporter, Attagene multiplex; actives raise or lower the signal
How it was run: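 Measured: fluorescent reporter-specific RT-PCR products from transfected HepG2 cells, separated by capillary electrophoresis. Exposure lasted 24 h. Analysis used bidirectional curve fitting with DMSO as negative control.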

[15] = ATG_NFI_CIS: Attagene CIS-FACTORIAL HepG2 Assay for human Nuclear Factor I (NFI) (AID 2282989); conditions: HepG2 cis-regulatory reporter, NFI response element transcription; actives raise or lower the signal
How it was run: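 Endogenous TF activity in HepG2 cells transiently transfected with cis-element-driven multiplexed reporter units, read 24 h after dosing. Reporter mRNA quantified by RT-PCR, 6-FAM labelling, HpaI digestion and capillary electrophoresis; bidirectional fit versus DMSO.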

[16] = molecular target: Myc proto-oncogene protein (Homo sapiens) (UniProt P01106); assay: ATG_Myc_CIS: Attagene CIS-FACTORIAL HepG2 Assay for human Myelocytomatosis (Myc) Proto-Oncogene Transcription Factor (AID 2282990); conditions: HepG2, Attagene cis-reporter transcription factor activity; actives raise or lower the signal
How it was run: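 Multiplexed cis-reporter transcription in HepG2 cells after 24 h chemical treatment. Reporter mRNA measured by RT-PCR and capillary electrophoresis fluorescence; activity fitted bidirectionally against DMSO control.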

[17] = ATG_NRF2_ARE_CIS: Attagene CIS-FACTORIAL HepG2 Assay for human Nuclear Factor Erythroid 2 Related Factor 2 (NFR2) response to Antioxidant Response Elements (ARE) (AID 2282992); conditions: HepG2 Attagene ARE/NRF2 reporter, transcription factor activity; actives raise or lower the signal
How it was run: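 HepG2 cells transiently transfected with multiplexed cis-element reporter constructs, 24 h after chemical dosing; reporter mRNA quantified by RT-PCR, fluorescent primer extension, HpaI digestion and capillary electrophoresis. Bidirectional fit relative to DMSO.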

[18] = ATG_Oct_MLP_CIS: Attagene CIS-FACTORIAL HepG2 Assay for human Octamer-Binding Transcription Factor (Oct) (AID 2282993); conditions: HepG2 Attagene cis-factorial Oct reporter, mRNA; actives raise or lower the signal
How it was run: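 HepG2 cells transiently transfected with cis-element-driven reporter transcription units (endogenous TF activity); 24 h compound exposure. Reporter mRNA quantified by RT-PCR, 6-FAM labelling, HpaI digestion and capillary electrophoresis; bidirectional fit versus DMSO baseline.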

[19] = molecular target: Cellular tumor antigen p53 (Homo sapiens) (UniProt P04637); assay: ATG_p53_CIS: Attagene CIS-FACTORIAL HepG2 Assay for human p53 Transcription Factor (AID 2282994); conditions: HepG2 p53 cis-element reporter, Attagene mRNA; actives raise or lower the signal
How it was run: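 HepG2 cells transiently transfected with cis-regulated multiple reporter transcription units, dosed 24 h. Reporter mRNA measured by RT-PCR, 6-FAM primer extension, HpaI digestion and capillary electrophoresis; bidirectional fit relative to DMSO.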

[20] = molecular target: Peroxisome proliferator-activated receptor gamma (Homo sapiens) (UniProt P37231); assay: ATG_PPARg_TRANS: Attagene TRANS-FACTORIAL HepG2 Assay for human Peroxisome Proliferator-activated Receptor-gamma (PPARg) (AID 2283007; active = hit-call score of the fitted dose curve at least 0.9, where 1 is the maximum)
How it was run: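 Twenty-four hours after chemical dosing of transiently transfected HepG2 cells, isolated RNA was converted to cDNA, reporter sequences amplified and 6-FAM-labelled, then HpaI-digested and analysed by capillary electrophoresis. Signal increase against DMSO was fitted.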

Measured: outcome

Sequence of Myc proto-oncogene protein (Homo sapiens) (P01106 whole entry, looked up): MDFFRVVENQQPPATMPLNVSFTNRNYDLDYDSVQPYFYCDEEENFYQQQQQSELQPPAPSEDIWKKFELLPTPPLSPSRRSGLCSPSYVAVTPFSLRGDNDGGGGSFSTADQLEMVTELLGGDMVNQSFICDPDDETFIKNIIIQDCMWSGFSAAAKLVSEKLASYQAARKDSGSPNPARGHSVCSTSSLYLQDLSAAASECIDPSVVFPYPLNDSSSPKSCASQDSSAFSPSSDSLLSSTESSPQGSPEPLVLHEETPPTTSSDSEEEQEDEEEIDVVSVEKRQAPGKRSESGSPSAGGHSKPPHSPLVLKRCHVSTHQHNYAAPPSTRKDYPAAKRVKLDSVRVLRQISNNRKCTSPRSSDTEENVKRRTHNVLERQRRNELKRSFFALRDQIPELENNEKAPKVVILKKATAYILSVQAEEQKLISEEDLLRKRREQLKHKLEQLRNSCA
Sequence of Transcription factor Sp1 (Homo sapiens) (P08047 whole entry, looked up, the tested form may be a part): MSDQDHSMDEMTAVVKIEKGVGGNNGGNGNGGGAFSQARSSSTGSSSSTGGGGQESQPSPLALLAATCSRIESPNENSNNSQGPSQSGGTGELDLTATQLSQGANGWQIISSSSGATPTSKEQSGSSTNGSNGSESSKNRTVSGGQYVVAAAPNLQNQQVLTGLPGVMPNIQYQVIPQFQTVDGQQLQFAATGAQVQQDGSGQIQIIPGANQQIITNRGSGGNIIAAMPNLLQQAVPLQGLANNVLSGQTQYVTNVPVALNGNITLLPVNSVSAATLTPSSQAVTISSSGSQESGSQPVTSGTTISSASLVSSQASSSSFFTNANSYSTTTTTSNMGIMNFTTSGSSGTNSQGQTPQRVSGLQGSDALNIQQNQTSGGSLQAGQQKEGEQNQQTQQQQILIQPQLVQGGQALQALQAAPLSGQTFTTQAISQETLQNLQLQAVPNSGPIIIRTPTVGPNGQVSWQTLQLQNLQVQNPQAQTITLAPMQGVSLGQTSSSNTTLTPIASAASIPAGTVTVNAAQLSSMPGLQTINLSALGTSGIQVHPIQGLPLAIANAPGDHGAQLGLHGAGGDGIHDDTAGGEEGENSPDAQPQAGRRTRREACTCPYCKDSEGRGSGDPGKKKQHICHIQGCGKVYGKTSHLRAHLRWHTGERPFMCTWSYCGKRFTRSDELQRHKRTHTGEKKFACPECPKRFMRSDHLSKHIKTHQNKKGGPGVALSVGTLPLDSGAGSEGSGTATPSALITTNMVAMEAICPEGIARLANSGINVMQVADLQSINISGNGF
Sequence of Transcriptional activator Myb (Homo sapiens) (P10242 whole entry, looked up): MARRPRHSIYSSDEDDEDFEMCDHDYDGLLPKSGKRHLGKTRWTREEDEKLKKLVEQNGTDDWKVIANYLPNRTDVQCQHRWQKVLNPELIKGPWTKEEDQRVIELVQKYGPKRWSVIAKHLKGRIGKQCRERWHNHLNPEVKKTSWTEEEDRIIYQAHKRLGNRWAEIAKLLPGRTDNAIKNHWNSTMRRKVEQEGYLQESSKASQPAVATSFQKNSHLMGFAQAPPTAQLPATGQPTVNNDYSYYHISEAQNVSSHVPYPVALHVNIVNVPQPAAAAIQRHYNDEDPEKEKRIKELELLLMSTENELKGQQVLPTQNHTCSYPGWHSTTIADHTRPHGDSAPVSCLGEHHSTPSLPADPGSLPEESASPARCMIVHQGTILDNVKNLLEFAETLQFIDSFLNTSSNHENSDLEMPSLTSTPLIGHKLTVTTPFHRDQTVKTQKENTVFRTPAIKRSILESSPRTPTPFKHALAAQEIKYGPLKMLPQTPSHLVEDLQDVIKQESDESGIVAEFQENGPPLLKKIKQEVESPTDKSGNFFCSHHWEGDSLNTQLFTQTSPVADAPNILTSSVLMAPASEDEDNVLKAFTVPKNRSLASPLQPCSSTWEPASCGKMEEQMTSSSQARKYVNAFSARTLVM
Sequence of Heat shock factor protein 1 (Homo sapiens) (Q00613 whole entry, looked up): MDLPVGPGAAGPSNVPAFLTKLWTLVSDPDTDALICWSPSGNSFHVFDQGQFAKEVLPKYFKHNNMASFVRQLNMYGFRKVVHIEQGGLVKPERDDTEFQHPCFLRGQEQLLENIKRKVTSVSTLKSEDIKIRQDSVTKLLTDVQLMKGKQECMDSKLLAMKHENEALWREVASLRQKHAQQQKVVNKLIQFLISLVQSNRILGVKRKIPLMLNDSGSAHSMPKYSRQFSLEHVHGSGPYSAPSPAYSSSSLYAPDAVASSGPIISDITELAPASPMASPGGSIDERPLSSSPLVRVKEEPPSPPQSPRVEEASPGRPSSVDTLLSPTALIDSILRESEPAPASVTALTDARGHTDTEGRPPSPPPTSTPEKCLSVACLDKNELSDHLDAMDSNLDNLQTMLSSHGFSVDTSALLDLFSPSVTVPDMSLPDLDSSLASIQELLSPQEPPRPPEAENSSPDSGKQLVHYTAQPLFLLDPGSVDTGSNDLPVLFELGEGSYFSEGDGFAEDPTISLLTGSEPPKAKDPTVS
Sequence of Cellular tumor antigen p53 (Homo sapiens) (P04637 whole entry, looked up): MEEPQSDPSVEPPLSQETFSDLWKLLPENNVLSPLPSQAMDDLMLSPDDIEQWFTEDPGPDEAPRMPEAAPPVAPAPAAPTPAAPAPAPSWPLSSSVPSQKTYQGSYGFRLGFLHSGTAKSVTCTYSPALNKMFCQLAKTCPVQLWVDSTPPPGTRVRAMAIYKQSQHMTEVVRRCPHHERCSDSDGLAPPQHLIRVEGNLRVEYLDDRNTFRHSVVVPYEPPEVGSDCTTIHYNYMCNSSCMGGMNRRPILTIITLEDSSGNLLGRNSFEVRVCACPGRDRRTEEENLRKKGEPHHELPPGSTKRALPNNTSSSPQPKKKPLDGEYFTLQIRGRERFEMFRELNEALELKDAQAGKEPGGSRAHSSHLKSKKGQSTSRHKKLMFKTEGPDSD
Sequence of X-box-binding protein 1 (Homo sapiens) (P17861 whole entry, looked up): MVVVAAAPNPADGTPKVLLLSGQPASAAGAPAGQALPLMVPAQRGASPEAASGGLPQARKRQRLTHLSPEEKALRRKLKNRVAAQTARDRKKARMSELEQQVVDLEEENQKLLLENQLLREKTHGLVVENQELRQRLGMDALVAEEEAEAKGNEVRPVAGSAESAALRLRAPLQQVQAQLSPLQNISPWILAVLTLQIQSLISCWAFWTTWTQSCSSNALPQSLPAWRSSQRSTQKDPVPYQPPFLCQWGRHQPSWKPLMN
Sequence of Nuclear respiratory factor 1 (Homo sapiens) (Q16656 whole entry, looked up): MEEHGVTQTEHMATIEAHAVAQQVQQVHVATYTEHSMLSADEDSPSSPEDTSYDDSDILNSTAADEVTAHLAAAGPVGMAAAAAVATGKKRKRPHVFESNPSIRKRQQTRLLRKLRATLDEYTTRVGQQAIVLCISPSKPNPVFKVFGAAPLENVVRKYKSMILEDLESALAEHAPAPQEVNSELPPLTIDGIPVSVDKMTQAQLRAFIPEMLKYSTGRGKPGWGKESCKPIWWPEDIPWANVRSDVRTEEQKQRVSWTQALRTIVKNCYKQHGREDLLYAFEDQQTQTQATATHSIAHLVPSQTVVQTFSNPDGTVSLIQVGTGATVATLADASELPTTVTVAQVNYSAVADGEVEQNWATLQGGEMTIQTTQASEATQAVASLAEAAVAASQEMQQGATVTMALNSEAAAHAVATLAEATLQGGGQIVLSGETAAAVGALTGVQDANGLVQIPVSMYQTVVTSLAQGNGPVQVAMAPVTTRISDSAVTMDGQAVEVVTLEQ
Sequence of Peroxisome proliferator-activated receptor gamma (Homo sapiens) (P37231 whole entry, looked up): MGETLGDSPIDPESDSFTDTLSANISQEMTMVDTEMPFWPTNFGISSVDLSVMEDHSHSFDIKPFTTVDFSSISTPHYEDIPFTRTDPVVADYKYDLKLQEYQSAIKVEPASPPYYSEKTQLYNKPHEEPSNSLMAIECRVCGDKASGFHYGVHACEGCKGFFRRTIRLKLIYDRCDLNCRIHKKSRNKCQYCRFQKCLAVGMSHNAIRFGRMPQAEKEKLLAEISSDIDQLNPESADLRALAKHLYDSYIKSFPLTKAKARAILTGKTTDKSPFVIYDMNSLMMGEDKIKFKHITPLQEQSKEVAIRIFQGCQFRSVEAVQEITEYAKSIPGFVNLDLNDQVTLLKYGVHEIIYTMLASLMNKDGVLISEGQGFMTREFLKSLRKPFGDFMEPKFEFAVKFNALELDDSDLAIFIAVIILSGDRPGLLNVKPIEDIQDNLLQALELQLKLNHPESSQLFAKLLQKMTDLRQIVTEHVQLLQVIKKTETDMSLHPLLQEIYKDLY

Cl/C=C\CCl
inactive: all assays above

O=[N+]([O-])c1ccc(Cl)cc1
not listed: [3] | [20]
inactive: all other assays above

[N-]=[N+]=CC(=O)OC[C@H](N)C(=O)O
not listed: [2] | [3] | [15] | [20]
inactive: all other assays above

Nc1ccccc1
not listed: [20]
inactive: all other assays above
